KCNQ2 block – blocks the rat KCNQ2 potassium channel. AID 2156. O88943. B-score at 10 µM. 310,000 tested, 1.1% active. CHO-K1 KCNQ2, FluxOR thallium flux, 20 min; hits give low values;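 active means fluorescence ratio B-score at most minus 3 library SDs, with starting brightness B-score within 2 library SDs, cut at about -5.5 in these data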
KCNQ2 enhance – potentiators of rat KCNQ2 potassium channel | CHO-K1 KCNQ2, FluxOR thallium flux fluorescence; hits give high values | B-score at 10 µM | 310,000 tested, 0.54% active | AID 2239;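 active means fluorescence ratio B-score at least 3 SD of library B-scores, with initial fluorescence B-score within 3 of them, cut at about 5.3 in these data; same plate scores as AID 2156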;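 further: B-score of peak minus minimum over baseline fluorescence ratio after K+ and Tl+ stimulus; positive B-score means potentiation of KCNQ2 with more thallium influx and brighter signal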
Active calls of the source: *; i = inactive; x = no result given. An excerpt weighted towards active compounds, which were near 1.6% of everything screened.

SMILES | KCNQ2 block | KCNQ2 enhance
O=C(CCNC(=O)c1ccc(Cl)cc1)Nc1cccc(S(=O)(=O)N2CCCCCC2)c1 | i | 1.53
COCCNC(=O)Cn1cnc2sc(C)c(S(=O)(=O)N3CCC(C)CC3)c2c1=O | i | x
CCOc1ccc(S(=O)(=O)N(C)c2ccc(OCC(=O)Nc3nc4ccccc4s3)cc2)cc1 | -5.94* | -5.94
CCC(C)[C@H]1CN=C(N)N1CCc1cccc(F)c1 (some centres undefined) | i | 0.78
Cc1ccccc1OCc1nnc(SCC(=O)O)n1-c1ccccc1 | i | 0.78
CCc1ccccc1NC(=O)C1=CC(c2ccc(OC)c(OC)c2)=NS(=O)(=O)N1C | i | 0.04
CCc1ccc(C(=O)OCC(=O)c2c(N)n(CC(C)C)c(=O)n(C)c2=O)cc1 | i | 1.12
COc1ccc(CCN(Cc2cc3cc(C)c(C)cc3nc2Cl)C(=O)C2CC2)cc1 | -6.45* | -6.45
CCc1nc(N2CCCCC2)c2oc3ccccc3c2n1 | i | x
O=[N+]([O-])c1ccc(N2CCOCC2)cc1O | i | 1.09
O=C(c1ccc(S(=O)(=O)Nc2ccccc2F)cc1)N1CCN(c2ccccc2O)CC1 | i | x
CCc1ccc(-c2cn(-c3nc(C)cc(C)n3)c(=N)o2)cc1 | -6.37* | -6.37
CC1(C)CC(=O)C(N=Nc2ccc(-c3ccccc3)cc2)=C(O)C1 | i | x
Cc1ccc(O)c(Nc2c3ccccc3nc3ccccc23)c1 | -5.61* | -5.61
CC(C)N(Cc1ccccc1)C(=O)COC(=O)/C=C/c1cnc2ccccc2n1 | i | 0.38
CCc1ccccc1N1CCN(S(=O)(=O)c2cc(OC)ccc2OC)CC1 | -7.06* | -7.06
CCOc1ccc(OCCC(=O)OCC(=O)Nc2ccc(N3CCOCC3)cc2)cc1 | i | 0.66
Cc1nc2sc3c(c2c(=O)[nH]1)CCCCC3 | i | x
COc1ccc(C)cc1NC(=O)C(=O)NNC(=O)COc1ccc(Cl)cc1 | i | 11.1*
Cc1ccc(OCC(=O)NCCCNC(=O)c2ccccn2)cc1C | i | 0.63
O=C(CSCc1ccccc1)NNC(=S)Nc1cccc(Cl)c1Cl | i | x
Cc1c(CCOC(=O)C23CC4CC(CC(C)(C4)C2)C3)sc[n+]1CC(=O)c1ccccc1 | -6.51* | -6.51
Cc1ccc(N(Cc2ccccc2)C(=O)c2cccc(S(=O)(=O)N3CC(C)OC(C)C3)c2)cc1 (centres undefined) | i | 0.29
CCOc1ccc(S(=O)(=O)N2CCC(C(=O)NC3CCCCC3)CC2)cc1 | i | x
CC1(C)CC(=O)C(C(c2ccncc2)C2C(=O)CC(C)(C)CC2=O)C(=O)C1 | i | x
SMILES | KCNQ2 block | KCNQ2 enhance
Cc1c(S(=O)(=O)N2CCN(c3ccc(F)cc3)CC2)c(=O)n(C)c(=O)n1C | i | x
CC(C)CNC(=O)COC(=O)c1n[nH]c2ccccc12 | i | x
COc1ccc(Cl)cc1Nc1ncnc2sc(C)c(S(=O)(=O)N3CCC(C)CC3)c12 | -6.69* | -6.69
COCc1cc(CN2CCN(C)CC2)c(O)c2ncccc12 | i | x
NC(=NCCc1c[nH]c2ccccc12)NC(=O)c1ccc(Cl)cc1 | -5.69* | -5.69
Cc1ccccc1N/C(SCc1ccc(Cl)cc1)=C(/C#N)C(=O)NCc1ccco1 | -6.96* | -6.96
N#Cc1ccccc1/C=N/Nc1nc(-c2ccccc2)c2cc(Cl)ccc2n1 | i | 0.05
CCN(CC)CCNCc1cc(Br)ccc1OCC(=O)NCc1ccccc1 | i | x
CC1CC(NC(=O)CC#N)CC(C)(C)C1 (centres undefined) | i | x
COc1ccccc1-n1c(SCC(=O)NCc2ccc3c(c2)OCO3)nc2cc([N+](=O)[O-])ccc21 | i | x
COc1cccc(-c2cc(C(=O)NC3CCCC3)c3ccccc3n2)c1 | i | x
O=C(CC12CC3CC(CC(C3)C1)C2)N/N=C/c1ccc([N+](=O)[O-])o1 | i | 16.1*
Cc1ccc(C(=O)CCS(=O)(=O)c2ccc(F)cc2)cc1 | -6.29* | -6.29
COc1ccc(C(=O)NC2CCN(CC(=O)N3CCCCC3)CC2)cc1 | i | x
CCN1CCN(Cc2ccc(NC(=O)c3cc(NC(=O)C(=O)c4c[nH]c5ccccc45)cc(OC)c3)cc2C(F)(F)F)CC1 | i | x
Cn1c(NNC(=O)c2cccc3ccccc23)cc(=O)n(C)c1=O | i | x
Fc1cccc2sc(Nc3nc4cc5c(cc4s3)OCO5)nc12 | i | 6.87*
CC1=[N+](C)N(c2ccccc2)C(=O)C1N=Cc1c(Cl)cccc1Cl (centres undefined) | i | x
CCc1nc(N2CCC(C)CC2)c2oc3ccccc3c2n1 | -5.87* | -5.87
Cn1c(N)c(C(=O)COC(=O)CSc2ccc(Cl)cc2)c(=O)n(C)c1=O | i | 2.03
O=C1Cc2ccccc2C(c2ccc(Br)cc2)N1 (centres undefined) | -6.27* | -6.27
O=C(COc1ccc2c(c1)OCO2)NC12CC3CC(CC(C3)C1)C2 | i | x
Cc1cc(C)c(NC(=O)CNC(=O)c2cc([N+](=O)[O-])ccc2N2CCOCC2)c(C)c1 | i | x
COC(=O)C1=CN(CCOC23CC4CC(CC(C4)C2)C3)C=C(C(=O)OC)C1c1ccsc1 | -7.43* | -7.43
CCN(CC(=O)Nc1c(F)cccc1F)C(=O)c1cc2ccccc2oc1=O | i | x
SMILES | KCNQ2 block | KCNQ2 enhance
CCC(c1nnnn1C(C)(C)C)N(Cc1cccs1)Cc1cc2cc(C)c(C)cc2n2nnnc12 (centres undefined) | -5.9* | -5.9
O=c1[nH]c(-c2ccccc2)cs1 | i | 0.01
O=C(COC(=O)C1(c2ccc(F)cc2)CCCC1)NCc1ccc2c(c1)OCO2 | i | x
CC1CN(C(=O)c2ccc(-c3cccc(C(F)(F)F)c3)o2)CC(C)O1 (centres undefined) | i | x
Cc1onc(-c2c(Cl)cccc2Cl)c1/C(N)=N/OC(=O)C(C)(C)C | i | 0.14
CN(C)Cc1cc2ccccc2c2c1COC2 | i | x
COc1ccc(C(OCC(O)CN(C)C2CCCCC2)c2ccc(OC)cc2)cc1 (centres undefined) | i | x
Cc1cc(C)c2nc(SC3CCOC3=O)cc(C)c2c1 (centres undefined) | i | 0.27
O=c1cc(-c2ccccc2)c2c(O)cc(O)cc2o1 | i | 1.37
CCC/C=C(\CCC)C(NC(=O)c1ccc(C(=O)OC)cc1)c1ccc(C(=O)OC)cc1 (centres undefined) | -7.2* | -7.2
Cc1cccc(C(=O)NC(=S)Nc2c(C)n(C)n(-c3ccccc3)c2=O)c1 | i | x
COc1ccc(C(CCNCc2ccc(F)cc2)c2ccc(F)cc2)cc1 (centres undefined) | -7.19* | -7.19
OC(CNCc1ccccc1)COc1ccccc1 (centres undefined) | i | x
CC1CCC2(CC1)NC(=O)N(CC(=O)NC(=O)Nc1ccc3c(c1)OCCO3)C2=O (centres undefined) | i | x
O=C(CSc1nc(C(F)(F)F)cc(=O)[nH]1)Nc1cccc2ccccc12 | i | x
Cc1ccc(-c2noc(CN(C(=O)CCN3C(=O)c4ccccc4C3=O)C(C)C)n2)cc1 | -5.71* | -5.71
COc1ccc(C(=O)NCc2nnc(SCC(=O)Nc3cc(C)on3)o2)cc1OC | i | x
Cc1ccc(-n2c(SCc3cn4ccsc4n3)nc3ccccc3c2=O)cc1 | -5.63* | -5.63
Cc1cccc(OCC(=O)NC2CCCC2)c1 | i | 0.59
CCC1CCCCN1C(=O)COc1c(Br)cc(Br)c2cccnc12 (centres undefined) | -7.77* | -7.77
O=C(NCC(c1ccco1)N1CCc2ccccc2C1)c1ccc(Cl)c([N+](=O)[O-])c1 (centres undefined) | -5.76* | -5.76
NS(=O)(=O)c1ccc(CNS(=O)(=O)c2cccc3nonc23)cc1 | i | x
Cc1ccc(S(=O)(=O)N2CCC(C(=O)Nc3cc(C(F)(F)F)ccc3N3CCOCC3)CC2)cc1C | i | x
Cc1ccccc1OCc1nc2ccccc2[nH]1 | -6.58* | -6.58

Source: PubChem BioAssay (Johns Hopkins Ion Channel Center)
